Rescue of ATP level data for 69 compounds are collected here from PubChem BioAssay AID602340 (Broad Institute, 2012).

The structures appear in SMILES notation. Values joined by “and” are separate entries in the source; they are usually repeats but may differ in a detail not shown here. Equal values may be shown once. The whole screen tested about 330,000 compounds, of which about 2,600 (0.79%) were called active.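 Rule for the calls: active = mean ATP rescue above about 67%, or every replicate alone reaching that limit (limit read from the data, passing the limit was not always enough); inconclusive = no clear call, values can overlap the other calls; inactive = mean under the limit and some replicate under it.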 The full list was thinned out, with actives kept by preference. Where a structure was tested more than once in an assay, its records may differ in their call.

The nature of the test: protection of differentiated C2C12 cells from simvastatin – single point, plate reader, primary screen (AID 602340).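 Note: myotubes were challenged with 10 µM simvastatin during compound exposure.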 The conditions noted are these: C2C12 myotubes + simvastatin, ATP luminescence, 48 h; at 7.49 µM; stronger effect = higher value; scaled: DMSO 0, geranylgeraniol control 100.
With `CCCNC(=O)N(C)C[C@H]1Oc2cc(C#CC(C)(C)O)ccc2S(=O)(=O)N([C@H](C)CO)C[C@@H]1C`, the rescue of ATP level was 1.69% (inactive).
With `COCC(=O)Nc1ccc2c(c1)OC[C@H](C)N(C(=O)Cc1ccccn1)C[C@H](C)[C@@H](OC)CN(C)C2=O`, the rescue of ATP level is 9.72% (inactive).
To `C[C@H](CO)N1C[C@H](C)[C@@H](CN(C)Cc2ccc(-c3ccccc3)cc2)Oc2ccc(NC(=O)CCC(F)(F)F)cc2CC1=O` belongs 74.7% (active); to `C[C@@H]1CN([C@H](C)CO)C(=O)Cc2cc(NC(=O)Cn3cnnn3)ccc2O[C@H]1CN(C)CC1CCCCC1`, 19.6% (inactive); to `COc1ccc(C#Cc2cnc3c(c2)C(=O)N([C@H](C)CO)C[C@@H](C)[C@H](CN(C)C(=O)Nc2cccc(OC)c2)O3)cc1`, 114% (active).
Turning to `O=C(C[C@H]1C=C[C@H](NC(=O)CN2CCOCC2)[C@@H](CO)O1)NCc1cccc(F)c1`, the rescue of ATP level is -2.71% (inactive).
In the case of `Cc1nn(C)c(Oc2ccccc2)c1[N+](=O)[O-]` it was 72.4% (active); in that of `CNC[C@H]1Oc2cc(C#CCOC)ccc2S(=O)(=O)N([C@@H](C)CO)C[C@H]1C`, -7.75% (inactive).
In the case of `COc1ccccc1NC(=O)N1C[C@H](O)COC[C@H]2O[C@H](CC(=O)NCCc3ccccc3)CC[C@@H]21`, the rescue of ATP level is -6.91% (inactive).
Consider `Cc1noc(C)c1NC(=O)N(C)C[C@H]1Oc2ccc(NC(=O)Cn3cnnn3)cc2CC(=O)N([C@H](C)CO)C[C@@H]1C`, for which the rescue of ATP level was 3.98% (inactive).
In the case of `CN(C)C(=O)c1cccc(-c2ccc3c(c2)[C@H]2[C@H](CCN2S(=O)(=O)c2cn(C)cn2)[C@@H](CO)N3)c1` it was 13.8% (inactive).
Regarding `O=C(NCc1nnnn1-c1ccc(Cl)cc1)c1ccc2c(c1)OCO2`, the rescue of ATP level is -0.994% (inactive).
Take `CO[C@@H]1CN(C)C(=O)c2cc(NC(C)=O)ccc2OC[C@H](C)N(CC2CCCCC2)C[C@@H]1C`: the rescue of ATP level was -13.7% (inactive).
As for `C[C@@H]1CCCCO[C@@H](CN(C)Cc2ccc(Cl)c(Cl)c2)[C@@H](C)CN([C@@H](C)CO)C(=O)c2cc(NS(C)(=O)=O)ccc2O1`, the rescue of ATP level was -1.95% (inactive).
In the case of `O=C(c1cc2cc(F)ccc2[nH]1)N1CCN(c2ccc(F)cc2)CC1` it was 0.946% (inactive).
In the case of `C[C@@H]1CN([C@@H](C)CO)C(=O)c2cccc(NS(=O)(=O)c3ccc(F)cc3)c2O[C@H]1CN(C)C(=O)NC1CCCCC1`, the rescue of ATP level was 88.2% (active) and -10.4% (inactive).
As for `C/C=C/c1ccc2c(c1)O[C@@H](CN(C)C(=O)C1CCOCC1)[C@H](C)CN([C@H](C)CO)S2(=O)=O`, the rescue of ATP level is 7.79% (inactive).
`CC(C)COC(=O)C1C2C=CC3(CN(C(C)c4ccc(Br)cc4)C(=O)C13)O2` (centres undefined): the rescue of ATP level was 4.94% (inactive).
With `Cn1c(N)c(C(=O)COC(=O)c2ccc3ccccc3c2)c(=O)n(C)c1=O`, the rescue of ATP level was -2.95% (inactive).
`CCS(=O)(=O)Nc1ccc2c(c1)C(=O)N(C)[C@@H]1CC[C@H](CC(=O)N[C@H]3CCN(Cc4ccccc4)C3)O[C@@H]1CO2`: the rescue of ATP level is 10.9% (inactive).
As for `COc1ccc(S(=O)(=O)Nc2ccc3c(c2)C(=O)N([C@@H](C)CO)C[C@H](C)[C@H](CN(C)Cc2ccc4c(c2)OCO4)OCCCC[C@H](C)O3)cc1`, the rescue of ATP level was -65.3% (inactive).
To `C[C@H]1CN([C@@H](C)CO)C(=O)c2c(c3ccccc3n2C)-c2ccccc2CO[C@H]1CN(C)C(=O)Nc1ccc(F)cc1` belongs 19.1% (inactive); to `COc1ccc2[nH]c(=O)c(CN(Cc3cccnc3)S(=O)(=O)c3ccccc3F)cc2c1`, -38.6% (inactive).
On to `COc1ccc(OC)c(CNC(=O)C2CCCN(c3nc4ccccc4o3)C2)c1` (centres undefined), for which the rescue of ATP level is 102% (active).
To `C[C@H]1CN([C@@H](C)CO)S(=O)(=O)c2ccc(Br)cc2O[C@H]1CN(C)C(=O)C1CC1` belongs 4.28% (inactive).
For the compound `Cc1ccc(-n2nc3ccc(NC(=O)/C=C/c4ccco4)cc3n2)cc1C`, the rescue of ATP level was 97.3% (active).
To `CCC(=O)Nc1ccc(C(=O)Nc2cc(C)on2)cc1` belongs 84.9% (active).
As to `COc1ccc(S(=O)(=O)Nc2ccc3c(c2)CC(=O)N([C@H](C)CO)C[C@H](C)[C@H](CN(C)Cc2ccc(C(F)(F)F)cc2)O3)cc1`, the rescue of ATP level was 12% (inactive).
With `CN1C(C(=O)NCc2ccco2)CC2Cn3c(nc4ccccc43)C21` (centres undefined), the rescue of ATP level is 2.87% (inactive).
As for `Cc1ccc(S(=O)(=O)Nc2ccc3c(c2)CC(=O)N([C@@H](C)CO)C[C@H](C)[C@H](CN(C)Cc2ccccc2)O3)cc1`, the rescue of ATP level was 21.7% (inactive).
In the case of `CCCc1ccc(-c2csc(NC(=O)Cc3cccs3)n2)cc1`, the rescue of ATP level was 20.4% (inactive).
As to `O=C(COC(=O)c1cc(S(=O)(=O)N2CCOCC2)ccc1F)NC1CC1`, the rescue of ATP level is -0.144% (inactive).
To `Clc1ccccc1SCc1nc2ccccc2[nH]1` belongs 91.4% (active); to `COc1ccc(C(O)c2nc(-c3ccc(OC)nc3)cs2)cc1` (centres undefined), 4.92% (inactive).
On to `O=C(Nc1ccccc1F)N1C[C@H]2[C@@H](c3ccccc31)[C@H](CO)N2C(=O)c1ccccn1`, for which the rescue of ATP level was 45.1% (inactive).
Take `O=C(NCc1ccc(Cl)c(Cl)c1)c1cccnc1`: the rescue of ATP level was 106% (active).
For `CS(=O)(=O)Nc1ccc2c(c1)[C@H]1C[C@@H](CC(=O)NCCc3ccccc3)O[C@@H](CO)[C@H]1O2`, the rescue of ATP level is 3.14% (inactive).
`O=C(C[C@@H]1CC[C@@H]2[C@H](COC[C@H](O)CN2C(=O)Nc2cccc(Cl)c2)O1)NCCCN1CCOCC1`: the rescue of ATP level was -20.2% (inactive).
For `Cc1cc(C)cc(NS(=O)(=O)Cc2ccccc2)c1`, the rescue of ATP level was 1.96% (inactive).
As for `CCOC(=O)C1CCN(C(=O)CSc2cc(=O)n(C)c3ccccc23)CC1`, the rescue of ATP level is 4.85% (inactive).
As to `CCC1(CC)NC(=O)N(CC(=O)OCC(=O)c2cc(C)c(C)cc2C)C1=O`, the rescue of ATP level was 8.64% (inactive).
Consider `Cc1ccc(S(=O)(=O)Nc2ccc3c(c2)CC(=O)N([C@H](C)CO)C[C@@H](C)[C@H](CN(C)Cc2ccc(C(F)(F)F)cc2)O3)cc1`, for which the rescue of ATP level was 110% (active).
To `O=C(N[C@H]1CC[C@H](CCNS(=O)(=O)c2ccc(F)cc2)O[C@H]1CO)C1CCCC1` belongs 6.44% (inactive); to `O=C(NCc1ccco1)C1CCCN(S(=O)(=O)c2cnc[nH]2)C1` (centres undefined), -4.96% (inactive); to `COCC(=O)N1C[C@H]2[C@@H](c3ccccc31)[C@@H](CO)N2C(=O)NC(C)C`, 17% (inactive).
To `Nc1ccc(C(=O)OCC(=O)NC2CCCc3ccccc32)cc1[N+](=O)[O-]` (centres undefined) belongs 150% (active).
For `Cc1ccc2nc(SCC(=O)NC3CCCC3)[nH]c2c1`, the rescue of ATP level is -36.1% (inactive).
As to `O=C(Cc1ccc(-n2c(=O)c3sccc3n(Cc3ccc(F)cc3)c2=O)cc1)NCc1ccco1`, the rescue of ATP level is -0.81% (inactive).
As to `COc1cccc(NC(=O)N(C)C[C@@H]2Oc3ncc(Br)cc3C(=O)N([C@@H](C)CO)C[C@H]2C)c1`, the rescue of ATP level is 17.2% (inactive).
In the case of `Cc1noc(C)c1NC(=O)N[C@H]1CC[C@H](CC(=O)N2CCCCC2)O[C@@H]1CO` it was 0.234% (inactive).
Turning to `CO[C@@H]1CN(C)C(=O)c2ccc(NC(=O)c3cccc(Oc4ccccc4)c3)cc2OC[C@H](C)NC[C@@H]1C`, the rescue of ATP level was -3.89% (inactive).
Regarding `C[C@H]1CCCCO[C@H](CN(C)C(=O)Nc2ccccc2)[C@@H](C)CN([C@@H](C)CO)C(=O)c2cc(NC(=O)Nc3ccc4c(c3)OCO4)ccc2O1`, the rescue of ATP level is -0.0505% (inactive).
In the case of `CCCC(=O)N(CCc1ccccc1)Cc1nc2ccccc2c(=O)[nH]1` it was 4.48% (inactive).
To `COC(=O)Nc1sc2nc(C)cc(C)c2c1-n1cccc1` belongs -7.59% (inactive).
For the compound `OCCCNc1nc(-c2ccccc2)c2cc(Cl)ccc2n1`, the rescue of ATP level was 1.1% (inactive).
As for `Cc1c(Br)cc(C(=O)N2CCCCCC2)c(C)c1C`, the rescue of ATP level is 115% (active).
For the compound `Cc1ccc(C(=O)NNC(=O)CSc2nnc3ccccn23)cc1`, the rescue of ATP level was 0.262% (inactive).
For `C[C@@H]1CN([C@H](C)CO)C(=O)Cc2cc(NC(=O)CCC(F)(F)F)ccc2O[C@@H]1CN(C)Cc1ccncc1`, the rescue of ATP level is -15.3% (inactive).
`O=C(C1CCCN(S(=O)(=O)c2ccccc2)C1)N1CCN(c2ccc(F)cc2)CC1` (centres undefined): the rescue of ATP level is -8.18% (inactive).
As for `COc1ccc(NC(=O)N(C)C[C@H]2Oc3ncc(C#C[C@@H](C)O)cc3C(=O)N([C@H](C)CO)C[C@H]2C)cc1`, the rescue of ATP level is 12.8% (inactive) and -6.34% (inactive) and 21.2% (inactive).
Regarding `CN(C)C(=O)C[C@@H]1CC[C@H](NC(=O)NC2CCCCC2)[C@@H](CO)O1`, the rescue of ATP level was -1.33% (inactive).
On to `C[C@H](CO)N1C[C@H](C)[C@H](CN(C)Cc2ccc(C(F)(F)F)cc2)Oc2ccc(NC(=O)CCCCCC(=O)Nc3ccccc3N)cc2CC1=O`, for which the rescue of ATP level was 183% (active).
To `C[C@H]1CN([C@@H](C)CO)C(=O)c2cc(NC(=O)C3CCCCC3)ccc2O[C@H]1CN(C)C(=O)Nc1ccccc1` belongs 6.29% (inactive); to `Cc1ccc(S(=O)(=O)N(CC(O)CN2CCCCC2)c2cccc([N+](=O)[O-])c2)cc1` (centres undefined), 5.45% (inactive); to `C[C@@H]1CN([C@@H](C)CO)C(=O)Cc2cc(NC(=O)CCCCCC(=O)Nc3ccccc3N)ccc2O[C@H]1CN(C)C(=O)Nc1ccc(C(F)(F)F)cc1`, -13.1% (inactive).
To `CN1c2ccccc2-c2nc3ccccc3n2C1c1ccco1` (centres undefined) belongs 96.4% (active); to `CCC(=O)Nc1ccc(C(=O)NNC(=O)c2ccc(Cl)cc2)cc1`, -2.53% (inactive).
For `Cc1ccc2nc(Nc3ccccc3O)nc(-c3ccccc3)c2c1`, the rescue of ATP level was 134% (active).
Regarding `CCN(CC)Cc1cc(C(C)=O)ccc1O`, the rescue of ATP level was 16.6% (inactive).
